In the library only some 1.5% were active in any assay of this set; here they are far more common.
Giardia kill = Small Molecules that selectively kill Giardia lamblia: qHTS; AID 540267, 2011; activity change, % at 7.66 µM, hits read low; hit rate 0.15% among 340,000; Giardia lamblia trophozoite viability; in the data active means activity change below about -80%; inconclusive means between about -30% and that limit;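 further: parasites exposed to compound for two days anaerobically before the ATP read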
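Compounds were tested on trophozoites seeded at 100 cells/well and held 48 hrs at 37 deg C anaerobically. An ATP-based luminescent kit measured the remaining live cells.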
FBPA coupling cs = qHTS Assay for Inhibitors of Fructose-1,6-bisphosphate Aldolase from Giardia Lamblia: Coupling assay counterscreen. coupling enzyme system counterscreen, AmpLite Red fluorescence. activity change, negative = inhibition, % at 58.2 µM, hits read low. hit rate 0.67% among 290,000. AID 2472, 2010; in the data active means activity change below about -30%
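Compounds tested against the coupling enzymes alone at 57.5 uM final; readout was AmpLite Red fluorescence (525/598 nm) after 20 min at RT.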
GALK inhibitor = qHTS Assay for Inhibitors of Human Galactokinase (GALK). P51570. Purified GALK, Kinase-Glo residual ATP luminescence. Potency, µM (doses to about 57.5 µM), for the others: at the top dose activity change, negative = inhibition, hits mostly inhibitors. hit rate 0.007% among 270,000. AID 1868, 2009; further: potency means the concentration at half of the fitted maximal effect
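Human GALK (5 nM) with 35 uM ATP and 100 uM galactose in 20 mM HEPES pH 8.0, 5 mM MgCl2, 60 mM NaCl, 1 mM DTT, 0.01% BSA. After 1 h at room temperature, leftover ATP was read by Kinase-Glo Plus luminescence.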
TrxR1 substrate = qHTS Assay for Substrates of Mammalian Selenoprotein Thioredoxin Reductase 1 (TrxR1): qHTS; Thioredoxin reductase 1, cytoplasmic (Rattus norvegicus), O89049; purified TrxR1 substrate turnover, NADPH consumption readout; Potency, µM (titrated, usually from 114 µM), without a hit: top-dose activity change, negative = substrate turnover; hit rate 0.01% among 390,000; AID 588456, 2011; further: potency means the concentration at half of the fitted maximal effect; nearly all actives have a fitted effect of over 50% in size
Target sequence (O89049 whole entry, looked up): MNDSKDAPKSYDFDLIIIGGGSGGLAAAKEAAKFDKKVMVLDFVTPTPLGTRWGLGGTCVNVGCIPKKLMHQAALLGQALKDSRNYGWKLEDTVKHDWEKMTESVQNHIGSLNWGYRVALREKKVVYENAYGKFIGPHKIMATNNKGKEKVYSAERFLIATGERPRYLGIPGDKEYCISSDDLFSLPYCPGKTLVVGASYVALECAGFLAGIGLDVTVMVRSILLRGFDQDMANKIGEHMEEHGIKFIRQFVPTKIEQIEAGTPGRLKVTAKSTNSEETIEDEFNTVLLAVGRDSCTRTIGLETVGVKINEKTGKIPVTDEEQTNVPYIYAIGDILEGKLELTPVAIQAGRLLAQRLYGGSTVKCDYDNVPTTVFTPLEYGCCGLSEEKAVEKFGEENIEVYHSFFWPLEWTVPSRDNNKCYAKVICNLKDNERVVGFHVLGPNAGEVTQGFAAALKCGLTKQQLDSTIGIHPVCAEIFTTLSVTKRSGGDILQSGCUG
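Rat TrxR1, dispensed at 90 nM, was prereduced with 400 uM NADPH (final) for 5 min at ~22 deg C, then incubated with compound 15 min before 400 uM selenite. A first-read NADPH fluorescence drop versus no-compound background flagged substrates.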
PI4K2A inh = qHTS for small molecular inhibitors of PI4K2A | purified PI4K2A, ADP-Glo luminescence, 1 h; stronger effect = lower value | hit rate 0.13% among 420,000 | activity change, negative = inhibition, % at 76.9 µM | Phosphatidylinositol 4-kinase type 2-alpha (Homo sapiens), Q9BTU6; in the data active means activity change below about -50%; inconclusive means mostly about -30% to -49%;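 further: -100% = wells without enzyme as full effect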
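PI4K2A activity was measured by ADP-Glo luminescence: enzyme (4 ug/mL stock) and phosphatidylinositol (1.2 mM stock) in Tris pH 7.5/MgCl2/EGTA/Triton X-100 buffer were reacted with ATP (300 microM stock) for one hour at ambient temperature.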
rTrxR1 inhibitor = qHTS Assay for Inhibitors of Mammalian Selenoprotein Thioredoxin Reductase 1 (TrxR1): qHTS | Thioredoxin reductase 1, cytoplasmic (Rattus norvegicus), O89049 | recombinant rTrxR1, NADPH fluorescence consumption, selenite substrate | Potency, µM (doses to about 114 µM), inactives show at the top dose activity change, negative = inhibition, hits mostly inhibitors | hit rate 1% among 390,000 | AID 588453, 2011; further: potency means the concentration at half of the fitted maximal effect; nearly all actives have a fitted effect of over 65% in size
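Rat TrxR1 (90 nM in the dispensed reagent) was pre-reduced with 400 uM NADPH for 5 min at room temperature, then incubated with compound for 15 min. After 400 uM selenite was added, NADPH fluorescence (Ex 340/Em 450 nm) was followed for 8 min.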
Numbers without * were called inactive; [ ] = dose if it differs, or a comment. Unless noted, the call rests on the fitted dose curve; in most records, active means well fitted curve in the direction sought with a large enough effect; inconclusive means small, poorly fitted or top-dose-only effect, or another doubt; inactive means no such curve, though single readings can be large; an effect the other way counts as inactive or inconclusive. Unless noted, on the % scale 0 is the no-effect control and ±100 the full control effect.

Screening Cc1nc2ccccc2c(=O)n1/N=C/c1ccc(O)c(O)c1O returned Giardia kill -3, FBPA coupling cs -45*, GALK inhibitor 0%, TrxR1 substrate -12%, PI4K2A inh -30 and rTrxR1 inhibitor -14%[57.1 µM].
`CC(=O)N(c1ccccc1)C1CCCC1` gave Giardia kill 4, FBPA coupling cs 1, GALK inhibitor 1%, TrxR1 substrate -14%, PI4K2A inh -1 and rTrxR1 inhibitor -18%.
Screening COc1ccc(OC(=O)CN2C(=O)C3C4CCC(C4)C3C2=O)cc1 (centres undefined) returned Giardia kill 4, FBPA coupling cs 0, GALK inhibitor 1%, TrxR1 substrate 5%, PI4K2A inh 1 and rTrxR1 inhibitor 10%.
COc1ccc(CNc2nc(-c3ccco3)nn2C(=O)CC(C)C)cc1 was read as TrxR1 substrate -7%, PI4K2A inh 2 and rTrxR1 inhibitor 7%.
Screening COc1cc(OC)c(C2CC(=O)N3CN(C)CSC3=C2C#N)cc1OC (centres undefined) returned Giardia kill -11, FBPA coupling cs -10, GALK inhibitor 2%, TrxR1 substrate 1%[57.1 µM], PI4K2A inh -6 and rTrxR1 inhibitor -26%[57.1 µM].
For Cc1cc(=O)oc2cc(OC(=O)CCN3C(=O)c4ccccc4C3=O)ccc12 the results were Giardia kill -5, FBPA coupling cs 5, GALK inhibitor -4%, TrxR1 substrate 263%, PI4K2A inh 3 and rTrxR1 inhibitor 40µM*.
For CCc1ccccc1Nc1nc2ccccc2c2nncn12 the results were TrxR1 substrate -4%, PI4K2A inh -2 and rTrxR1 inhibitor -7%.
`CCc1ccc2occ(CC(=O)Nc3c(C(=O)Nc4ccc(C)cc4)oc4ccccc34)c2c1` gave TrxR1 substrate 9%, PI4K2A inh 0 and rTrxR1 inhibitor 89µM*.
For COc1ccc(CNC(=O)CSc2ncc3c(n2)-c2ccc(Cl)cc2N(Cc2ccc(F)cc2)S3(=O)=O)cc1OC the results were TrxR1 substrate 4%[57.1 µM], PI4K2A inh -3 and rTrxR1 inhibitor 14%[57.1 µM].
CCOC(=O)c1c(C)[nH]c(C=Nc2ccccc2)c1O was read as FBPA coupling cs -36* and GALK inhibitor -1%.
Screening CCCCCN1CCCCC(NC(=O)c2ccccc2C)C1=O (centres undefined) returned PI4K2A inh 2.
`O=C(NC(NC(=S)Nc1ccc(F)c([N+](=O)[O-])c1)C(Cl)(Cl)Cl)C(c1ccccc1)c1ccccc1` (centres undefined) gave FBPA coupling cs 0.
For Cc1cc(C)c(NC(=O)COCc2cc(-c3cccs3)on2)c(C)c1 the results were TrxR1 substrate -7%, PI4K2A inh -1 and rTrxR1 inhibitor -3%.
Screening COc1ccc(-c2cc(C(=O)Nc3c(Cl)cc(Cl)cc3Cl)c3ccccc3n2)cc1OC returned Giardia kill 1, FBPA coupling cs 1, GALK inhibitor 0%, TrxR1 substrate 129%, PI4K2A inh -2 and rTrxR1 inhibitor 79µM*.
`O=C(CNC(=O)c1ccccc1)N/N=C/c1ccc([N+](=O)[O-])o1` gave Giardia kill inconclusive, FBPA coupling cs 0, GALK inhibitor 0%, TrxR1 substrate -3%, PI4K2A inh -1 and rTrxR1 inhibitor -33%.
Screening c1ccc2c(c1)NCC1CCCN21 (centres undefined) returned Giardia kill -29, FBPA coupling cs -10, TrxR1 substrate -9%, PI4K2A inh -14 and rTrxR1 inhibitor 79µM*.
For CCc1ccc(N/C(SC)=C(/C#N)C(N)=O)cc1 the results were Giardia kill 10, FBPA coupling cs 2, GALK inhibitor -2%, TrxR1 substrate 1%[57.1 µM], PI4K2A inh 8 and rTrxR1 inhibitor 21%[57.1 µM].
For O=C(O)CCn1cnc2onc(-c3ccccc3Cl)c2c1=O the results were TrxR1 substrate -3%, PI4K2A inh -5 and rTrxR1 inhibitor 11%.
For CCCC[C@H](NC(C)=O)C(=O)N[C@@H](CCC(=O)O)C(=O)N[C@@H](Cc1cnc[nH]1)C(=O)N[C@H](Cc1ccccc1)C(=O)N[C@@H](CCCN=C(N)N)C(=O)N[C@H](Cc1c[nH]c2ccccc12)C(=O)NCC(N)=O the results were FBPA coupling cs -2.
`COc1cccc(C(Nc2ccccn2)c2oc(CO)cc(=O)c2O)c1` (centres undefined) gave Giardia kill -6, FBPA coupling cs -24, GALK inhibitor -2%, TrxR1 substrate -2%, PI4K2A inh -6 and rTrxR1 inhibitor 71µM*.
CCCCn1c(=O)[nH]c2nc3cc(N)ccc3nc2c1=O was read as Giardia kill -6, FBPA coupling cs -53*, GALK inhibitor 1%, TrxR1 substrate -4%[57.1 µM], PI4K2A inh -11 and rTrxR1 inhibitor inconclusive.
For O=C(NC1CCCCC1)c1ccc(-c2ccccc2[N+](=O)[O-])o1 the results were Giardia kill -20, GALK inhibitor 2%, TrxR1 substrate -4%, PI4K2A inh -1 and rTrxR1 inhibitor 3%.
CCCCCCC(=O)N(O)C1CC(=O)N(c2ccc(Br)cc2)C1=O (centres undefined) was read as Giardia kill -5, FBPA coupling cs -2, GALK inhibitor -3%, TrxR1 substrate -3%, PI4K2A inh 5 and rTrxR1 inhibitor 22µM*.
`Cc1ccc(/C=C/C(=O)Nc2nnc(C)s2)o1` gave Giardia kill 5, FBPA coupling cs 0, GALK inhibitor -1%, TrxR1 substrate -5%, PI4K2A inh 1 and rTrxR1 inhibitor 28µM*.
`C/C=C1\COC(C(=O)NCc2cccc(OC)c2OC)(C(F)(F)F)C=C1C=C1CCCCC1` (centres undefined) gave Giardia kill -19, FBPA coupling cs 0, TrxR1 substrate -3%, PI4K2A inh -1 and rTrxR1 inhibitor 5µM*.
COC(=O)c1cc(C)nc2c1C(=O)C(=O)C=C2N1CCOCC1 was read as Giardia kill -3, FBPA coupling cs -79*, GALK inhibitor 7.1µM*, TrxR1 substrate 35µM*, PI4K2A inh -83* and rTrxR1 inhibitor -13%.
O=C(NC1CCCCC1)c1ccc([N+](=O)[O-])o1 was read as Giardia kill -95*, FBPA coupling cs -4, GALK inhibitor 0%, TrxR1 substrate 2%[57.1 µM], PI4K2A inh -13 and rTrxR1 inhibitor -15%[57.1 µM].
`Nc1[nH]c(C(=O)c2ccccc2)c(-c2ccc(Cl)cc2)c1C(=O)NCCC1=CCCCC1` gave PI4K2A inh -2.
